Measured values as given in PubChem BioAssay AID463082 (The Scripps Research Institute Molecular Screening Center, 2010).
The campaign covered roughly 330,000 compounds. About 4,900 (1.5%) were called active.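 Rule for the calls: active = inhibition above the mean inhibition across the screen plus 3 SD (cut at about 25% in these data); inactive = the rest.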 The entries come from a sample that favours actives as a whole.

What follows are compounds tested against Platelet-activating factor acetylhydrolase (Homo sapiens) (UniProt Q13093) (assay: pPAFAH enzyme inhibitors, primary screen, biochemical, fluorescence polarization, human (AID 463082;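 note: inhibitors block binding of the rhodamine activity-based probe so polarization drops; 0% = enzyme with DMSO and 100% = wells lacking pPAFAH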)). Settings: recombinant pPAFAH, FP-rhodamine probe fluorescence polarization; at 3.39 µM; hits give high values.
Chain of Platelet-activating factor acetylhydrolase (Homo sapiens) (Q13093 whole entry, looked up): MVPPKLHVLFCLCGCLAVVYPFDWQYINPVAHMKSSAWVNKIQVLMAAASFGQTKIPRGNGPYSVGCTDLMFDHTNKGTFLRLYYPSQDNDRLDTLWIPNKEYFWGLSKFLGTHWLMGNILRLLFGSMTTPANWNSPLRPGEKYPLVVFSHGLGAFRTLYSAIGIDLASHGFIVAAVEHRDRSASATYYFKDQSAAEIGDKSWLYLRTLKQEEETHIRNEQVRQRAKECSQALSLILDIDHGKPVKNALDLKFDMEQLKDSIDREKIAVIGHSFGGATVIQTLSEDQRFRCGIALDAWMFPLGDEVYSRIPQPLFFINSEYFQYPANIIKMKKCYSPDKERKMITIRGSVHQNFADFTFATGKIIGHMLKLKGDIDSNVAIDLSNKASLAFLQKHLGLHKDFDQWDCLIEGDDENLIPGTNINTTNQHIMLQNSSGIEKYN

Row | Compound | inhibition
1 | COC(=O)c1c(NC(C)=O)sc(C(=O)Nc2ccccc2OC)c1C | -5.75% (inactive)
2 | CCN(CC)C(=O)[C@H]1C[C@H](CC(=O)NCC23CC4CC(CC(C4)C2)C3)C(=O)N2CCc3c([nH]c4cc(CCC(=O)N(C)C)ccc34)[C@]12C | 27.5% (active)
3 | O=C(N/N=C/c1c[nH]c2ccccc12)c1cc2ccccc2o1 | 15.3% (inactive)
4 | N#Cc1ccccc1S(=O)(=O)N1CCN(C(=O)c2cc(-c3ccccc3)nn2-c2ccccc2)CC1 | 0.65% (inactive)
5 | COc1ccc(Cn2nnc3c(=O)[nH]c(C4CCN(C(=O)c5ccccc5Cl)CC4)nc32)cc1 | 9.22% (inactive)
6 | COc1ccccc1NC(=O)CCSc1nnc(-c2ccc(O)cc2)o1 | -1.64% (inactive)
7 | Cc1cc(SCc2c(F)cccc2Cl)nc(=O)[nH]1 | 1.8% (inactive)
8 | CSc1nnc(SCc2nc3sc(C(=O)O)c(C)c3c(=O)[nH]2)s1 | 49.9% (active)
9 | COc1cccc(CNc2nc(C(F)(F)F)nc3ccccc23)c1 | 2.55% (inactive)
10 | CCCCc1nc(NCCN)c(C#N)c2c1CSC(C)(C)C2 | 4.91% (inactive)
11 | COc1ccc(C)cc1-n1nnnc1SCc1nc2ccccc2c(=O)[nH]1 | -13.6% (inactive)
12 | COc1ccc(C(=O)Nc2cc(C)c(NC(=O)c3ccccc3OC)cn2)cc1 | 2.94% (inactive)
13 | O=C1NN(c2ccccc2)C(=O)/C1=C/c1ccc(-c2cccc(C(=O)O)c2)o1 | 18.6% (inactive)
14 | O=C(Nc1nnc(CCOCCOCCc2nnc(NC(=O)c3ccco3)s2)s1)c1ccco1 | 8.62% (inactive)
15 | O=C(NCc1cccc(Cl)c1)C1CCN(c2nnc(N3CCCC3=O)s2)CC1 | 3.53% (inactive)
16 | COc1cccc(COC(=O)C2CCN(S(=O)(=O)c3cccs3)CC2)c1OC | 0.21% (inactive)
17 | N#CC1=C(N)Oc2c(ccc3cccnc23)C1c1ccncc1 (stereo not drawn) | 11.9% (inactive)
18 | CC(=O)Oc1c(C(=O)c2nnc(C)o2)c(=O)n(Cc2ccccc2)c2ccccc12 | 4.19% (inactive)
19 | COc1ccc(NS(=O)(=O)c2ccc(O)c(C(=O)OCC(=O)NC3CCCCC3)c2)cc1 | 26.9% (active)
20 | O=C(COC(=O)c1ccco1)NCc1ccc(Cl)cc1 | 0.66% (inactive)

Row | Compound | inhibition
21 | COc1ccccc1-n1cn[nH]c1=S | 6.13% (inactive)
22 | CCOc1ccc(N(C)S(=O)(=O)c2cnc[nH]2)cc1 | 4.67% (inactive)
23 | Cc1ccc(O/C=C2\OC(=O)c3ccccc32)cc1 | -0.55% (inactive)
24 | COCCNC(=O)Nc1ccc2nc(-c3ccco3)c(-c3ccco3)nc2c1 | 75.6% (active)
25 | C[C@H](CO)N1C[C@H](C)[C@@H](CN(C)C(=O)Nc2ccc3c(c2)OCO3)Oc2c(cccc2N(C)C)C1=O | 3.8% (inactive)
26 | CCCCN(C)CCC(=O)Nc1ccc(Cl)cc1 | 1.11% (inactive)
27 | C=CCC[C@H](Cc1ccc(F)cc1)C(=O)OC[C@@H](NC(=O)[C@@H](CC=C)CC(=O)N[C@H](CO)Cc1ccccc1)C(C)(C)C | 4.14% (inactive)
28 | CCCC(C)C(=O)NCc1ccncc1 (stereo not drawn) | -2.95% (inactive)
29 | CCN(Cc1ccccc1)C(=O)CSc1nc(C)cc2c1C(=O)OC2 | 7% (inactive)
30 | CC(=O)Nc1ccc(S(=O)(=O)Nc2nc(-c3ccc(C(C)(C)C)cc3)cs2)cc1 | 25.1% (active)
31 | O=C(CNC(=O)c1cc(=O)[nH]c2ccccc12)Nc1ccc(F)c(F)c1 | 0.37% (inactive)
32 | CCc1ccc(NC(=O)CN2C(=O)CSC2=O)cc1 | -3.77% (inactive)
33 | Cc1ccc(Nc2c(F)c(F)c(F)c(F)c2C(=O)O)c(C)c1 | 8.5% (inactive)
34 | CN(C)C(=O)CCc1ccc2c3c([nH]c2c1)[C@]1(C)[C@@H](C(=O)N2CCCCC2)C[C@H](CC(=O)NCCC2=CCCCC2)C(=O)N1CC3 | 9.04% (inactive)
35 | Cc1cccc(NC(=S)NCCc2ccc(F)cc2)c1C | 3.05% (inactive)
36 | OC(CNCC1CCCO1)Cn1c2ccc(Br)cc2c2cc(Br)ccc21 (stereo not drawn) | 60% (active)
37 | O=C(NCCCN1CCCC1=O)c1ccc(S(=O)(=O)Nc2ccccc2)cc1 | 28.1% (active)
38 | Cc1ccccc1-n1c(SCC(=O)Nc2cccc3ccccc23)nc(O)cc1=O | 45.7% (active)
39 | O=C(COC(=O)COc1cccc(F)c1)NCC1CCCCC1 | 7.16% (inactive)
40 | NS(=O)(=O)c1ccc(CNC(=O)c2cccc(Oc3ccccc3)c2)cc1 | 4.17% (inactive)

Row | Compound | inhibition
41 | O=S(=O)(N/N=C\c1cccn1-c1ccccc1)c1ccc2ccccc2c1 | 25% (active)
42 | O=C(CCCN1C(=O)/C(=C\c2ccco2)SC1=S)Nc1cccc2ccccc12 | 27.9% (active)
43 | O=S(=O)(c1ccc(NC(=S)NN=C(C2CC2)C2CC2)cc1)N1CCOCC1 | 15% (inactive)
44 | O=C(NCCc1ccccn1)c1cc(C(=O)C2CCCCC2)c[nH]1 | 4.41% (inactive)
45 | CC(=O)Nc1ccccc1OC(=O)N1CCOCC1 | -0.96% (inactive)
46 | COc1ccccc1C(=O)NC(=S)Nc1ccccc1N1CCCCC1 | 5.28% (inactive)
47 | O=c1nc2s/c(=C\c3ccco3)c(=O)n2nc1Cc1ccccc1 | 25.7% (active)
48 | COc1ccc(NC(=O)c2cc(-c3ccc(C)o3)nc3ccccc23)cc1 | 11.4% (inactive)
49 | CC[C@]12c3[nH]c4cc(CCC(=O)N(C)C)ccc4c3CCN1C(=O)[C@@H](CC(=O)NCCCn1ccnc1)C[C@@H]2C(=O)N1CCN(C(=O)C2CC2)CC1 | -6.7% (inactive)
50 | Nn1c(SCC(=O)NC2CCCc3ccccc32)nnc1C1CC1 (stereo not drawn) | -1.35% (inactive)
51 | O=c1c2c(-c3ccccc3)ccnc2[nH]n1-c1ccccc1 | 16.9% (inactive)
52 | O=C(CN1C(=O)c2ccc([N+](=O)[O-])cc2C1=O)Nc1nnc(C2CC2)s1 | 0.34% (inactive)
53 | Cc1ccc(NC(=O)N2CCC(c3nc4c(nnn4Cc4c(F)cccc4Cl)c(=O)[nH]3)CC2)cc1 | 27.7% (active)
54 | CC1(OC(=O)C2CCCC2)C(=O)C=C2C=C(c3ccc(C#N)cc3)OC=C2C1=O (stereo not drawn) | 52.5% (active)
55 | COC(=O)N/N=C/c1cn(CCCOc2ccc(C)cc2)c2ccccc12 | 19.2% (inactive)
56 | O=c1oc2ccc(C#CC3(O)CCCCC3)cc2cc1-n1cc(-c2ccsc2)nn1 | -0.61% (inactive)
57 | O=C(CN1CCN(c2cccc(Cl)c2)CC1)Nc1ccc(S(=O)(=O)N2CCOCC2)cc1 | 5.13% (inactive)
58 | COCC(C)NC(=O)c1ccc(Cl)c(Cl)c1 (stereo not drawn) | 4.84% (inactive)
